Bioassay records: PubChem BioAssay, National Center for Advancing Translational Sciences (NCATS)
Shown are actives, neighbours in structure and some others; about 11% of the full set was active somewhere.
PNC assembly inh – blocks assembly of the perinucleolar compartment; PC3M PTB-GFP, PNC prevalence imaging, 16 h; active compounds read low; activity change (PNC), negative = inhibition, % at 10 µM; hit rate 3.1% among 140,000; AID 2417;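 active means readout at or below -70, meaning at least 70% loss of cells showing the perinucleolar compartment, a nuclear body marking cancer cells; inconclusive means readout between -30 and a set limit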;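 further: plate controls were DMSO wells for no effect and camptothecin positive control wells for full effect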
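Compounds are pinned in duplicate onto adhered PC3M cells stably expressing GFP-tagged PTB and incubated 16 h at 37 C. Cells are then fixed, nuclei stained with Hoechst, and PNC-positive cells counted.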
ALDH1A1 inh – inhibitors of human aldehyde dehydrogenase 1A1; P00352; Purified ALDH1A1, NADH fluorescence, propionaldehyde substrate; Potency, µM (top dose mostly 75.3 µM), for the others: at the highest dose activity, negative = inhibition, hits mostly inhibitors; hit rate 7.3% among 220,000; AID 1030;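 further: potency means the concentration at half of the fitted maximal effect; plate controls were no enzyme wells and a reference inhibitor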
Target sequence (P00352 whole entry, looked up): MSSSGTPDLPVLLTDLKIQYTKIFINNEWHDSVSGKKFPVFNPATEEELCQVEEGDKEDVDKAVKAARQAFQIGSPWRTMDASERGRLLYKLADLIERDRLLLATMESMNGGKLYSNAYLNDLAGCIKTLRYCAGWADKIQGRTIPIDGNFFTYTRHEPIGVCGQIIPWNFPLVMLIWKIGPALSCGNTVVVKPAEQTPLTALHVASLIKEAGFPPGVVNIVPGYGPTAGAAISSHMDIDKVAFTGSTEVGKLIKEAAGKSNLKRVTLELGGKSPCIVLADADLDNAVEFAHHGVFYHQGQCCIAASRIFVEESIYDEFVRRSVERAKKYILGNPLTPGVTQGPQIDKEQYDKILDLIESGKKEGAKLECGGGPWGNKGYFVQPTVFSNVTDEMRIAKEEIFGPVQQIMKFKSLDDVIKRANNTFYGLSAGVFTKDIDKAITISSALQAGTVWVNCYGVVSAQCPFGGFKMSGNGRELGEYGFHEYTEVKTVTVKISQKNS
HPGD inh – blocks human HPGD enzyme activity. Potency, µM, inactives show top-dose activity change, negative = inhibition, actives largely listed as inhibitors. P15428. hit rate 4.3% among 150,000. purified HPGD, NADH fluorescence kinetic, PGE2 substrate. AID 894; further: potency means the concentration at half of the fitted maximal effect
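20 nM HPGD preincubated 15 min at room temperature with compound in 50 mM Tris-HCl pH 8, 0.01% Tween 20. Started with 1 mM NAD+ and 30 uM prostaglandin E2; NADH fluorescence (360/450 nm) read 5 times over 30-s intervals, last minus first.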
KDM4E inh – JMJD2E (human) inhibition; JMJD2E catalytic domain, FDH-coupled NADH fluorescence (FDH is formaldehyde dehydrogenase); AID 2147; hit rate 1.6% among 230,000; Potency, µM (highest dose often 57.1 µM), for inactives: top-dose activity change, negative = inhibition, most hits filed as inhibitors;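 further: potency means the concentration at half of the fitted maximal effect; 0% = wells with enzyme and -100% = buffer wells without enzyme; nearly all actives have a fitted effect of over 50% in size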
Active calls of the source: *; ? = inconclusive; nt = no result given; [ ] = another dose, or the depositor's remark. Unless noted, the call rests on the fitted dose curve; in most records, active means well fitted inhibition curve with a large enough effect (not every such curve was filed as active); inconclusive means small, poorly fitted or top-dose-only effect, or another doubt; inactive means no such curve, though single readings can be large or run the other way. Unless noted, on the % scale 0 is the no-effect control and ±100 the full control effect.

SMILES | PNC assembly inh | ALDH1A1 inh | HPGD inh | KDM4E inh
NC(=O)c1c(/N=C/c2cccs2)sc2c1CCCC2 | nt | nt | nt | -1%
O=[N+]([O-])c1ccccc1/C=N/n1c(-c2cccnc2)n[nH]c1=S | -22 | ? | ? | -4%
COc1ccc(/C=N/NC(=O)c2cnccn2)c(OC)c1OC | nt | nt | nt | -2%
O=C(/C=C/c1cccc([N+](=O)[O-])c1)NCCSCc1c(Cl)cccc1Cl | ? | ? | -17% | 8%
COc1ccc(OCC(O)CN2C(=O)c3ccccc3S2(=O)=O)cc1 (centres undefined) | -83* | ? | -12% | -7%
O=C(CCCNC(=O)/C(=C/c1ccccc1F)NC(=O)c1ccccc1)OCc1ccccc1 | -6 | -4% | -18% | -6%
O=C(O)CC1(CC(=O)Nc2ccc3ccccc3c2)CCCCC1 | -1 | ? | 4µM* | 1%
Cc1csc(NC(=O)CSc2ccc3nnc(CCNS(=O)(=O)c4ccccc4)n3n2)n1 | 26 | 7% | -12% | 1%
Cc1ccc(Nc2c(-c3ccc(C)o3)nc3ncccn23)cc1 | nt | nt | nt | -6%
Cc1nnc(SCC(=O)c2cc(C)n(-c3c(C)n(C)n(-c4ccccc4)c3=O)c2C)s1 | -1 | -1% | -7% | -5%
N#CCCn1c(=O)c(-c2ccc(Cl)cc2)nc2cnc(Nc3ccccc3)nc21 | nt | 19% | nt | nt
COc1ccc(COC(=O)N/N=C2/C[C@@H](O)[C@@H](O)[C@@H]3[C@@H]4C(=O)N(C5CCCCC5)C(=O)[C@H]4CC[C@@H]23)cc1 | nt | -5%[13.5 µM] | nt | nt
Cc1onc(-c2ccccc2)c1NC(=O)N(Cc1ccccc1)C(C)C | nt | nt | nt | 1%
COC(=O)c1cc(NCc2ccc3c(c2)OCO3)ccc1N1CCOCC1 | 35 | 14µM* | -6% | -21%
CC(=O)CSc1nc2ccccc2s1 | 32 | -15% | -11% | 1%
CCc1ccc(C2C(C#N)=C(N)SC(N)=C2C#N)cc1 | ? | 11µM* | 35µM* | ?
N#Cc1cccc(CS(=O)(=O)c2nc3ccccc3s2)c1 | nt | 14µM* | -6% | 3%
CCN(CC)C(=O)c1sc(NC(=O)c2ccoc2C)c(C(=O)OC)c1C | 67 | 22µM* | 14µM* | -7%
N[C@@H](Cc1[nH]nc2ccccc12)C(=O)O | nt | -8%[13.5 µM] | -4% | nt
COc1ccc(-n2nc(C(=O)c3cccs3)cc(-c3nc4ccccc4[nH]3)c2=N)cc1 | 11 | ? | -3% | 16%
Cc1ccc(Nc2oc(C)nc2C#N)cc1 | -16 | -2% | -7% | -1%
Clc1ccc(OCc2nn3c(-c4ccco4)nnc3s2)c(Cl)c1 | 22 | -9% | 3.2µM* | 4%
CC1CC2=C(NC(=S)NC2c2cccc(F)c2)/C(=C/c2cccc(F)c2)C1 (centres undefined) | nt | 1.3µM* | nt | ?
Cc1cc(C=O)c(C)n1-c1ccc2c(c1)OCO2 | nt | 1.4µM* | nt | -11%
Cc1ccc(S(=O)(=O)Nc2cc(C(=O)NCCN(C)C)ccc2N2CCCCC2)cc1 | 56 | 16µM* | -6% | ?
SMILES | PNC assembly inh | ALDH1A1 inh | HPGD inh | KDM4E inh
Cc1ccc2c(c1)Sc1ccccc1CC2=O | 35 | 18µM* | 25µM* | ?
CN1C2CCC1/C(=C\c1ccccc1F)C(=O)/C2=C/c1ccccc1F | 26 | 6% | 0% | -1%
COc1ccc(-n2c(Cc3cccn3C)nnc2SCC(=O)Nc2ccc3c(c2)OCO3)cc1 | 97 | 14µM* | -18% | -18%
CC1CCN(C(=O)C2CCN(S(=O)(=O)c3cccnc3)CC2)CC1 | -24 | -5% | -21% | 2%
COc1ccc(C2=CC(c3sccc3C)n3nnnc3N2)cc1 (centres undefined) | 69 | 2µM* | -16% | ?
COc1cccc(-c2cc(C(=O)N3CCCCC3C)no2)c1 (centres undefined) | 56 | -13% | 16µM* | -7%
COc1ccc(CCNCC(O)Cn2c3ccccc3c3ccccc32)cc1OC (centres undefined) | nt | 7% | nt | -8%
CCc1ccc(N(C)S(=O)(=O)c2ccc3[nH]cc(C(=O)NCCN4CCOCC4)c(=O)c3c2)cc1 | 16 | 22µM* | ? | -20%
O=C1C2C3C=CC(C3)C2C(=O)N1CCCCN1C(=O)C2C3C=CC(C3)C2C1=O (centres undefined) | -13 | ? | -5% | -11%
COc1cccc(-n2c(C)c3c(OC)cccc(=O)c3c2C)c1 | nt | ? | nt | -22%
Cc1ccccc1NC(=O)c1ccc(NS(=O)(=O)c2cc(C(C)(C)C)cc(C)c2C)cc1 | ? | 2.8µM* | -17% | -6%
CCOC(=O)c1ccc(N2C(=O)CC(N3CCC(Nc4ccc(F)cc4)CC3)C2=O)cc1 (centres undefined) | 24 | 3.2µM* | -15% | -8%
S=c1[nH]nc(COc2ccccc2)n1/N=C/c1ccccn1 | 11 | ? | ? | -3%
CC(/C=N/n1c(-c2ccccc2)n[nH]c1=S)=C\c1ccco1 | 40 | ? | ? | -4%
CCN(CC)c1ccc(NC(=O)CSc2ccsc2[N+](=O)[O-])c(C)c1 | 2 | 15µM* | 13µM* | 3%
CSC1=NS(=O)(=O)c2c(C)nn(C)c2S1 | nt | nt | nt | 3.5µM*
CCCCOC(=O)c1ccc(NC(=O)c2ccoc2C)cc1 | ? | -8% | -15% | -5%
COCCN1C(=O)CS/C1=C(/C#N)C(=O)NCc1ccco1 | nt | ? | nt | -18%
CN(CC(=O)O)Cc1c[nH]c2ccccc12 | nt | 19%[13.5 µM] | -2% | nt
CCc1nnc(NC(=O)c2ccc(S(=O)(=O)N3CCc4ccccc4C3)cc2)s1 | -85* | 3% | -13% | -21%
CN1C(=O)SC(Nc2ccccc2)C1=O (centres undefined) | 26 | 32µM* | 2% | 0%
O=C1OC(/C=C/c2ccc(Cl)cc2Cl)=NC/1=C\c1cccs1 | -27 | 3.2µM* | -7% | 9%
CC1CCCN(CCC(=O)c2ccc(Br)cc2)C1 (centres undefined) | -4 | 0.13µM* | 4µM* | 0%
Cc1cc(C)n2nc(C(=O)Nc3cccc(S(=O)(=O)N(C)c4ccccc4)c3)nc2n1 | nt | nt | nt | -1%
CS(=O)(=O)N1CCC2(CCN(c3ccccn3)CC2)CC1 | nt | ? | -20% | nt
SMILES | PNC assembly inh | ALDH1A1 inh | HPGD inh | KDM4E inh
COc1cccc2sc(Nc3nc(-c4cc5ccccc5oc4=O)cs3)nc12 | -84* | ? | ? | 1%
COc1cc(/C=N/NC(=O)Cn2nnc3ccccc32)ccc1O | nt | -1% | nt | -21%
COc1cc(C(=O)NCC(c2ccco2)N(C)C)cc(OC)c1OC (centres undefined) | 8 | -4% | -18% | -2%
CCOC(=O)C(=O)N=Nc1c(O)n(C)c2ccccc12 | nt | 14µM* | nt | 10%
O=C(Nc1ccc(S(=O)(=O)Nc2nccs2)cc1)c1cccc(N2C(=O)c3ccccc3C2=O)c1 | nt | 7.1µM* | nt | -3%
Cc1cc(C)c2cc(C#N)c(SCC(=O)NCc3ccco3)nc2c1 | ? | ? | -19% | ?
COC(=O)CCC(=O)Nc1cc(S(=O)(=O)Nc2ccc(Cl)cc2)ccc1N1CCOCC1 | ? | 20µM* | ? | 0%
Cc1ccc2ccccc2c1[N+](=O)[O-] | nt | -5% | -9% | nt
CC(NC(=O)CSC(=S)N(C)C)C12CC3CC(CC(C3)C1)C2 (centres undefined) | -5 | 13µM* | nt | -3%
Oc1ccccc1N1CCN(C(=S)NCCc2ccccc2)CC1 | -9 | -10% | -3% | -22%
